This passage reports Percent Effect results from ChEMBL document CHEMBL3988442, “University of Dundee, Small-Polar-MMV Screening Library” (2021).

For some of these results: Entries with a potency or affinity are not part of this list.

What all share (parameters): scale not given: direction of the effect not stated beside the values
For assay [1], the target named is Protein translocase subunit SecA (Escherichia coli (strain K12)) (UniProt P10408). Briefly: Assay to Identify E. coli SecA ATPase Inhibitors. The format is functional. Particulars: 30 µM.
Protein translocase subunit SecA (Escherichia coli (strain K12)), sequence (P10408 whole entry): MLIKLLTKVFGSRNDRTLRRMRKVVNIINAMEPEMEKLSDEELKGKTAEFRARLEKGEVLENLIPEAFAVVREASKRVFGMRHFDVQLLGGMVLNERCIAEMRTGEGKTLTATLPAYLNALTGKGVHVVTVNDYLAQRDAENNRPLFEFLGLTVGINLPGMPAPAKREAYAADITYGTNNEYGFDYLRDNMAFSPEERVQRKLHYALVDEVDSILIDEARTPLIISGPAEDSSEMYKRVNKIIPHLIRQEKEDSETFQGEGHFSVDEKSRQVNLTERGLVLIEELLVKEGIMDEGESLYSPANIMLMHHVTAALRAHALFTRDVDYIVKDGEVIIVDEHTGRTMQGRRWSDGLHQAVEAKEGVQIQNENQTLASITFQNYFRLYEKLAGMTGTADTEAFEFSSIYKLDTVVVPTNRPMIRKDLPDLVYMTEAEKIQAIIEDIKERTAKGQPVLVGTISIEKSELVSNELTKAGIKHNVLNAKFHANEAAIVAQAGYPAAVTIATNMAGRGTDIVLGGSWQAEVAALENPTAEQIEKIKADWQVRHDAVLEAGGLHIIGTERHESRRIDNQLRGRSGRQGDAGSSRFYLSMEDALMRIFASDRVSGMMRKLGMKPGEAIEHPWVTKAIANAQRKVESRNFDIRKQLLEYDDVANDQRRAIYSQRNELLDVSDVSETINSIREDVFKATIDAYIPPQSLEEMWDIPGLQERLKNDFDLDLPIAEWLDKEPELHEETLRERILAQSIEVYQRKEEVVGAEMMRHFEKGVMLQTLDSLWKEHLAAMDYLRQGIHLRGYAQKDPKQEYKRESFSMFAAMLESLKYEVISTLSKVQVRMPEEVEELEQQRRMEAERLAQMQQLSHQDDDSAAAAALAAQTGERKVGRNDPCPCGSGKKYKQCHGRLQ
The target in assay [2] is T1, Ubiquitin-activating enzyme e1, putative (Leishmania donovani (strain BPK282A1)) (UniProt E9BSI1).
T1 sequence (whole entry): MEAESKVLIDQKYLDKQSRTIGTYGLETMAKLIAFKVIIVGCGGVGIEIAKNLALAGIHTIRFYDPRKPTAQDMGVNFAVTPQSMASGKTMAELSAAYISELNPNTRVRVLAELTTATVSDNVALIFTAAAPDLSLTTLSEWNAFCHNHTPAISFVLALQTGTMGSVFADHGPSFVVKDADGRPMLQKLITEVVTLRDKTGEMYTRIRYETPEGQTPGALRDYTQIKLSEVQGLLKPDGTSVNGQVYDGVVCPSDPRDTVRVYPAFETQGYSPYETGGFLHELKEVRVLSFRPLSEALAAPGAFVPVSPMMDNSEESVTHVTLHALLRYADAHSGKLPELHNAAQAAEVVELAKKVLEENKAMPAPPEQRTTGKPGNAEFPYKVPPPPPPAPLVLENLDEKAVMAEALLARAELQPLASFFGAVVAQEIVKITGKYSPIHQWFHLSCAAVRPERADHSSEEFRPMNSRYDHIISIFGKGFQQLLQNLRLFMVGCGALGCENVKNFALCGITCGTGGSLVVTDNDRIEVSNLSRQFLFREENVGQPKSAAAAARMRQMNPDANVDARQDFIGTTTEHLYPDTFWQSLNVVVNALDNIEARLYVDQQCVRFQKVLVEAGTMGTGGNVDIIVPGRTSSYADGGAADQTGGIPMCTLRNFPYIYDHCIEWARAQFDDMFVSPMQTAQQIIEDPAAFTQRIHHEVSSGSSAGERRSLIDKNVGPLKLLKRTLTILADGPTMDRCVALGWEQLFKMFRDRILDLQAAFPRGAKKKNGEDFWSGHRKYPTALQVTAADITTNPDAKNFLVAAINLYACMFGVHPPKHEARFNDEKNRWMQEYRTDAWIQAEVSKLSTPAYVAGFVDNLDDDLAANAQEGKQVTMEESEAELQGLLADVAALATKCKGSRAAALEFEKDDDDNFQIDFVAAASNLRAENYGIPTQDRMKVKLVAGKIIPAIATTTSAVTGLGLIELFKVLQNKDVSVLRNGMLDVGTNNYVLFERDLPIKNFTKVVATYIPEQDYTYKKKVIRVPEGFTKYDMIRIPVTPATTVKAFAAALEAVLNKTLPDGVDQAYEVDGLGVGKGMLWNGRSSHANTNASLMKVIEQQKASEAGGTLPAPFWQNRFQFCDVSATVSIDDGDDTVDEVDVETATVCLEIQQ
Briefly: Leishmania donovani Ubiquitin Activating Enzyme (LdE1). Particulars: 30 µM. The format is functional.

Assay [3] has as its target AMP-activated protein kinase, AMPK (Homo sapiens) (UniProt P54646+O43741+P54619+Q9UGJ0+Q9Y478+Q13131+Q9UGI9). In words: AMP-dependent Kinase enzyme assay. An in vitro enzyme assay that detects ADP turnover that is directly proportional to AMPK activity. This uses naive AMPK that is activated during the assay with MK-8722. The format is functional. The note with it: 30 µM.

Assay [4] has as its target Sialic acid-binding Ig-like lectin 9 (Homo sapiens) (UniProt Q9Y336). Briefly: Hs-Siglec9 ALPHAscreen SOP 20170721. The note with it: 10 µM.
The test system of a further assay is Trypanosoma cruzi. In words: Trypanosoma cruzi phosphomannomutase and mannose-1-phosphate guanylyltransferase assay. The note with it: 10 µM. The format is functional.
Assay [5] addresses T2, Arginase-2, mitochondrial (Homo sapiens) (UniProt P78540).
T2 sequence (whole entry): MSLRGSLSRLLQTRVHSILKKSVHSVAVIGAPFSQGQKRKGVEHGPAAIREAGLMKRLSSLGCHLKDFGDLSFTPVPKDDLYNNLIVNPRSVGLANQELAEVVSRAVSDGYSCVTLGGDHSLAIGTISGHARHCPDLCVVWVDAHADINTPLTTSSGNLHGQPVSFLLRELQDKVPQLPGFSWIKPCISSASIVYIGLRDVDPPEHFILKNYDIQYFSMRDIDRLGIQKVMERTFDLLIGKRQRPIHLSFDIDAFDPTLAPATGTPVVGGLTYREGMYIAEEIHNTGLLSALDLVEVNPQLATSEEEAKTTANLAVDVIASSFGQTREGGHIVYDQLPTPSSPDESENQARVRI
In words: in vitro enzyme assay to detect the production of urea directly proportional to the activity of Arginase II. Note: in the data most compounds retested in dose-response had high values. The format is functional. Particulars: 33.3 µM.

For assay [6], the target named is T3, Proteasome subunit beta (Trypanosoma cruzi) (UniProt O96673).
T3 sequence (whole entry): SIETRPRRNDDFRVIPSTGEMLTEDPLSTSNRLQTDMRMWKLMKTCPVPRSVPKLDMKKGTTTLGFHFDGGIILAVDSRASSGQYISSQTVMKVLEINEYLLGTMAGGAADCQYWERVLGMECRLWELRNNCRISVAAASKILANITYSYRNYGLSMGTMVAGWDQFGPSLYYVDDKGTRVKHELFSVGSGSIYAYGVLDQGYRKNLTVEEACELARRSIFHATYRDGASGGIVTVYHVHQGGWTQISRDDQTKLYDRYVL
Briefly: Trypanosoma cruzi proteasome chymotrypsin-like activity (TcProtChymo) assay. Note: in the data most compounds retested in dose-response had high values. The format is functional. Particulars: 9.37 µM.

The species named for another assay is Homo sapiens. In words: To identify inhibition of the IFN signalling (Jak-Stat) pathway via expression of an eGFP reporter gene under the control of an IFN-stimulated response element (ISRE) containing MxA promoter. The format is functional. The note with it: 30 µM.
The target of assay [7] is T4, Tyrosyl-tRNA synthetase, putative (Trypanosoma cruzi (strain CL Brener)) (UniProt Q4DSP6).
T4 sequence (whole entry): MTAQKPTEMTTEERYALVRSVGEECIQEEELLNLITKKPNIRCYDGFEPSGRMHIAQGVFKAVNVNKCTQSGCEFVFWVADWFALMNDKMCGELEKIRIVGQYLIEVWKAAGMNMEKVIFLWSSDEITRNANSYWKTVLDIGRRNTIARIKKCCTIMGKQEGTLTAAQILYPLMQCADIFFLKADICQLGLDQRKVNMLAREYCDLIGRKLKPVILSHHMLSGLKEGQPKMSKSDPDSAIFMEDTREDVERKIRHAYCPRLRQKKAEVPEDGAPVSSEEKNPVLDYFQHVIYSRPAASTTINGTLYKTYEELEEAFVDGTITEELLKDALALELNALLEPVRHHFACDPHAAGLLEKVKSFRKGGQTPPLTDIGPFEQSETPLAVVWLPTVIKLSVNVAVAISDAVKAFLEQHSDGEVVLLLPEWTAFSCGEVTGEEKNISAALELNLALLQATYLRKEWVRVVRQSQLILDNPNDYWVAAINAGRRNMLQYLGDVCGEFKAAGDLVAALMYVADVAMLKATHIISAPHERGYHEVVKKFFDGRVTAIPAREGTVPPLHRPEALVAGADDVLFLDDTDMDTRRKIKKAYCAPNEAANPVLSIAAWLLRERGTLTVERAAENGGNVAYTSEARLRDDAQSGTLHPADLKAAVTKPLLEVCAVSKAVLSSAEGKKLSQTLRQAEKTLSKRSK
In words: Trypanosoma cruzi tyrosyl tRNA synthetase (TcYRS) _High Tyrosine SOP. Note: in the data most compounds retested in dose-response had high values. The format is functional. The note with it: 30 µM.

For assay [8], the target named is T4, Tyrosyl-tRNA synthetase, putative (Trypanosoma cruzi (strain CL Brener)). In words: Trypanosoma cruzi tyrosyl tRNA synthetase (TcYRS) SOP. The format is functional. Particulars: 30 µM.
Assay [9] concerns the target Chromo domain-containing protein 1 (Saccharomyces cerevisiae (strain ATCC 204508 / S288c) (Baker's yeast)) (UniProt P32657). In words: ScCHD-1 Enzyme Inhibition Assay. Note: in the data most compounds retested in dose-response had high values. The format is functional. Particulars: 30 µM.

Chromo domain-containing protein 1 (Saccharomyces cerevisiae (strain ATCC 204508 / S288c) (Baker's yeast)), sequence (P32657 whole entry, the tested form may be a part): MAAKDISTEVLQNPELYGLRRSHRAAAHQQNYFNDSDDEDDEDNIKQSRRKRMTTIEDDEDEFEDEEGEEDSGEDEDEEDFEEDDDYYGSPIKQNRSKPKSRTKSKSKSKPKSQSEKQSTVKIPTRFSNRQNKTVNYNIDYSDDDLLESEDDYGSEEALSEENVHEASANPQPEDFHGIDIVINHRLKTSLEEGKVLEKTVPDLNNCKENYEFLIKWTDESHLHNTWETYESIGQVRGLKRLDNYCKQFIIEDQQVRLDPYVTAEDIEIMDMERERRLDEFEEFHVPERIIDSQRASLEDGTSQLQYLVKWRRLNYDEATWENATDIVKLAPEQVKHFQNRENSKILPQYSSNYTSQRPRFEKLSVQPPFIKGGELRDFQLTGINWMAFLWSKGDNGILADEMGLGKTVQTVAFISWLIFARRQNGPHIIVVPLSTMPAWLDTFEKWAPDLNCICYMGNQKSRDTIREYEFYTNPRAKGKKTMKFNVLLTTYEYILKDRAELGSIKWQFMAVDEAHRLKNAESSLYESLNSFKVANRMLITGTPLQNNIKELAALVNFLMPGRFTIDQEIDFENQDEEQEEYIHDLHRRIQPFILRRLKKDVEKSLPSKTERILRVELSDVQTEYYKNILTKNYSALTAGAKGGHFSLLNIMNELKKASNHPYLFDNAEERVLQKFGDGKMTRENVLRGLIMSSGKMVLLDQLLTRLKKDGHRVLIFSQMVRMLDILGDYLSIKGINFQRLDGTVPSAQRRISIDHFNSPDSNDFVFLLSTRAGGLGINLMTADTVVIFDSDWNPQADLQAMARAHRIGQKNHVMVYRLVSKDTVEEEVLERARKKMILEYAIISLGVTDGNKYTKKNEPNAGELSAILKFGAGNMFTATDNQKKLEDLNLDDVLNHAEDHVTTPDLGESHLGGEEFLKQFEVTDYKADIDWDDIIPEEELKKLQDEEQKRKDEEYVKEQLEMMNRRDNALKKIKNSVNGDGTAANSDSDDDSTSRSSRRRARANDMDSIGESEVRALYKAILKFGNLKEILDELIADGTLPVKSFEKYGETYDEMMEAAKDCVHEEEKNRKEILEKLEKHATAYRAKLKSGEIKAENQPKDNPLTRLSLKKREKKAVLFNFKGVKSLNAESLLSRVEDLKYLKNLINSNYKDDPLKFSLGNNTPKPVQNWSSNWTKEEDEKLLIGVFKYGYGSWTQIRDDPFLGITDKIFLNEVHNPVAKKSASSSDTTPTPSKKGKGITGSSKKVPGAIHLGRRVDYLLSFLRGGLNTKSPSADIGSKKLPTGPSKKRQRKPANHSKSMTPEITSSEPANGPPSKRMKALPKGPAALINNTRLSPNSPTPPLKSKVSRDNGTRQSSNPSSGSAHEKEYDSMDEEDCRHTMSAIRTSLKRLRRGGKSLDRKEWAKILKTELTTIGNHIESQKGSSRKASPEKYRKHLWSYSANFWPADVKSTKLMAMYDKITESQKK
Sialic acid-binding Ig-like lectin 9 (Homo sapiens), sequence (Q9Y336 whole entry): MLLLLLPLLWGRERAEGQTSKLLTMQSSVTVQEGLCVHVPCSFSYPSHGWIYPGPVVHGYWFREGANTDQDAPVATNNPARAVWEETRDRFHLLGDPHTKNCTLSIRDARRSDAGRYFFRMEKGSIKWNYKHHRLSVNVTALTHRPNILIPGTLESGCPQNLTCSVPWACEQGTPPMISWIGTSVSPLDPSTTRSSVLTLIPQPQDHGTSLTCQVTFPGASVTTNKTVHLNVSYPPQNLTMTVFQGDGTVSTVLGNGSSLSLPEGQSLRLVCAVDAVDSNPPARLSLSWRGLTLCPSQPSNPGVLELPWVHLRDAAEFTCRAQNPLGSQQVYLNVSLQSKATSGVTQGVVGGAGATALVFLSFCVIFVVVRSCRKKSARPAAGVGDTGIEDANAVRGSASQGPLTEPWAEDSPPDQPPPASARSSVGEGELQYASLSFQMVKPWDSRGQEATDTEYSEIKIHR

As for `Fc1ccc(-c2nnc(CN3CCCC3Cn3cncn3)o2)cc1` (stereo not drawn), the Percent Effect in assay [1] is -1.9%; in assay [2], 5.2%; in assay [3], -0.239%; in assay [4] it was 9.41%; in the assay on Trypanosoma cruzi, 6.93%; in assay [5], 0.712%. The Percent Effect in assay [6] was 7.26%; in the assay filed under Homo sapiens it was -14.3%; in assay [7], 4.85%; in assay [8], 19.5%; in assay [9] it was -10.5%.

Consider `COCCC(=O)N1CCC2(COCc3cnc(-c4ccccc4)nc32)C1` (stereo not drawn), for which the Percent Effect in [1] is -1.59%; in [2], 2.67%; in assay [3] it was 15.5%; in assay [4], -0.802%; in the assay on Trypanosoma cruzi it was -7.48%; in assay [5], 2.56%. In addition, the Percent Effect in [6] was 1.15%; in the assay listed under Homo sapiens it was 6.76%; in [7], -1.06%; in [8], 3.85%; in [9], -0.943%.

Turning to `COCc1ccccc1CNCc1c(C)nn(C)c1N(C)C`, the Percent Effect in [1] is -5.19%; in assay [2] it was 10.8%; in assay [3], -41.2%; in assay [4], 6.46%; in the assay on Trypanosoma cruzi, -0.849%; in assay [5], 0%. For the same molecule, the Percent Effect in [6] is -5.04%; in the assay filed under Homo sapiens, -1.56%; in assay [7], 9.36%; in assay [8] it was 6.17%; in assay [9], -5.6%.

With `CCCN1CCN(C(=O)C(C)n2cc(Br)cn2)CC1` (stereo not drawn), the Percent Effect in [1] is -1.59%; in assay [2], 15.6%; in [3], 5.22%; in [4] it was 7.33%; with Trypanosoma cruzi it was 3.05%; in assay [5] it was -137%. For the same molecule, the Percent Effect in assay [6] is 10.3%; in the assay filed under Homo sapiens, -2.4%; in assay [7] it was 7.53%; in assay [8] it was 21%; in assay [9] it was -7.35%.

`Cc1cnn(CCCNC(=O)N2CCCCC(N3CCCC3)C2)c1` (stereo not drawn): the Percent Effect in assay [1] is -2.45%; in assay [2], 15.8%; in assay [3] it was 0.679%; in [4], 7.49%; in the assay on Trypanosoma cruzi it was 3.19%; in [5], 4.21%. Besides, the Percent Effect in assay [6] is 15.5%; in the assay listed under Homo sapiens, 8.88%; in assay [7], 8.33%; in assay [8] it was 19.5%; in [9] it was -2.25%.

Take `COc1ccc2cc(C(=O)N3CCCCC3CC(N)=O)[nH]c2c1` (stereo not drawn): the Percent Effect in assay [1] was -4.78%; in assay [2], 15.6%; in assay [3], 7.25%; in assay [4], 13.8%; in the assay with Trypanosoma cruzi, -0.187%; in assay [5], -3.56%. Further, the Percent Effect in [6] was 5.57%; in the assay filed under Homo sapiens, -10.4%; in [7] it was 5.83%; in [8], 12.2%; in [9] it was -4.84%.

Consider `Cc1ccc(CNC2CCN(CCc3ccncc3)CC2)s1`, for which the Percent Effect in [1] was -6.73%; in assay [2], -5.41%; in assay [3] it was -1.83%; in [4] it was 2.51%; with Trypanosoma cruzi it was -1.76%; in assay [5], 5.42%. Besides, the Percent Effect in [6] is 7.86%; in the assay listed under Homo sapiens, 1.37%; in assay [7], 7.92%; in [8] it was 8.54%; in assay [9] it was -4.89%.

As to `CC(=O)Nc1nc(C2CCN(C(C)=O)CC2)cs1`, the Percent Effect was 0.424% in [1]; 8% in assay [2]; 6.04% in [3]; -0.593% in assay [4]; -4.33% in the assay on Trypanosoma cruzi; 0.699% in assay [5]. For the same molecule, the Percent Effect is 11.2% in [6]; 4.06% in the assay filed under Homo sapiens; 6.38% in assay [7]; 6.41% in assay [8]; -3.5% in assay [9].
